Tests used:
[1] = target: T1, Serine/threonine-protein kinase TBK1 (Homo sapiens) (UniProt Q9UHD2); conditions: at 1 µM;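 note: values are mean inhibition of TBK1, screened as part of the GSK published kinase inhibitor set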
T1 sequence (whole entry): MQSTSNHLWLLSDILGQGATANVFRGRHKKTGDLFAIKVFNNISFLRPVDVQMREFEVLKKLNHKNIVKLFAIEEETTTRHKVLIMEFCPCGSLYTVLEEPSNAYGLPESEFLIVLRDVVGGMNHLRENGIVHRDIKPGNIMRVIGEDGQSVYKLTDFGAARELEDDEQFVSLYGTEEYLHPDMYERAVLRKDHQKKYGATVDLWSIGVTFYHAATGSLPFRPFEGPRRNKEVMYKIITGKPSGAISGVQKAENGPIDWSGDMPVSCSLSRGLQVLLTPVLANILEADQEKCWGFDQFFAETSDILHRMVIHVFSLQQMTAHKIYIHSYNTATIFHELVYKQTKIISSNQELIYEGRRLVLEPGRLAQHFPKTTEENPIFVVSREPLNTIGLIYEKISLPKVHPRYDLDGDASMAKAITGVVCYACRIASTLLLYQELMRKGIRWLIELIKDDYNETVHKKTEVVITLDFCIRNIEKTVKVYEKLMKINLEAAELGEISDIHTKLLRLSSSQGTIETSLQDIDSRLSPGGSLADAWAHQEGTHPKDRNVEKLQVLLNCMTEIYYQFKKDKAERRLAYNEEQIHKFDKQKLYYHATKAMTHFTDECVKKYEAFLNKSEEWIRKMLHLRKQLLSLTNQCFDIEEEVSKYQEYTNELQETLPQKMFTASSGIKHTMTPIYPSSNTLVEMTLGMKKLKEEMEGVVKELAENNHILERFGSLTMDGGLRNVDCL

[2] = target: T2, Testis-specific serine/threonine-protein kinase 1 (Homo sapiens) (UniProt Q9BXA7); conditions: at 0.1 µM
T2 sequence (whole entry): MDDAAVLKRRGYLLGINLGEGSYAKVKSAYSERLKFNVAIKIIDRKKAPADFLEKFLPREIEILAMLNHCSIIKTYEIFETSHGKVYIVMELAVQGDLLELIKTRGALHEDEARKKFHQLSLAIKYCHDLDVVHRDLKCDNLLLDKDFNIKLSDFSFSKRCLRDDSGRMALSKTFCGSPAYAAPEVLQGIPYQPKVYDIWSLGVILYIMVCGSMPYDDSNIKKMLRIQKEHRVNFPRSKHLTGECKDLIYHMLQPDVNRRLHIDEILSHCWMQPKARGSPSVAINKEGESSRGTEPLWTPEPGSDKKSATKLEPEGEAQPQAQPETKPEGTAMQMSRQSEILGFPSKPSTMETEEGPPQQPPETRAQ

[3] = target: T2, Testis-specific serine/threonine-protein kinase 1 (Homo sapiens); conditions: at 1 µM
[4] = target: T3, Testis-specific serine/threonine-protein kinase 2 (Homo sapiens) (UniProt Q96PF2); conditions: at 0.1 µM
T3 sequence (whole entry): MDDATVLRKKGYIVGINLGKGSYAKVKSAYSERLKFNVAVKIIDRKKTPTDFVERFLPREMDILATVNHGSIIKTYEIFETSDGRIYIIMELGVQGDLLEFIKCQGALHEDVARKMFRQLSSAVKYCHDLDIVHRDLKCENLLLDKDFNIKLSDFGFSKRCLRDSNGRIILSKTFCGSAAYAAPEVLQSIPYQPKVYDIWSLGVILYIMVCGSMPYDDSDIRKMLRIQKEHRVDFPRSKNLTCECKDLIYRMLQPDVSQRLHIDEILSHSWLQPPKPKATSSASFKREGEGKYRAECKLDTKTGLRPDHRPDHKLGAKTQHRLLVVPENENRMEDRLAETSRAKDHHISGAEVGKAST

[5] = target: T3, Testis-specific serine/threonine-protein kinase 2 (Homo sapiens); conditions: at 1 µM
[6] = target: Casein kinase I isoform alpha (Homo sapiens) (UniProt P48729); conditions: at 0.1 µM
[7] = target: Casein kinase I isoform alpha (Homo sapiens) (UniProt P48729); conditions: at 1 µM
[8] = target: Casein kinase I isoform gamma-1 (Homo sapiens) (UniProt Q9HCP0); conditions: at 0.1 µM
[9] = target: Casein kinase I isoform gamma-1 (Homo sapiens) (UniProt Q9HCP0); conditions: at 1 µM
[10] = target: Casein kinase I isoform gamma-2 (Homo sapiens) (UniProt P78368); conditions: at 0.1 µM
[11] = target: Casein kinase I isoform gamma-2 (Homo sapiens) (UniProt P78368); conditions: at 1 µM
[12] = target: Casein kinase I isoform gamma-3 (Homo sapiens) (UniProt Q9Y6M4); conditions: at 0.1 µM
[13] = target: Casein kinase I isoform gamma-3 (Homo sapiens) (UniProt Q9Y6M4); conditions: at 1 µM
[14] = target: Cyclin-dependent kinase 1 (Homo sapiens) (UniProt P06493); conditions: at 0.1 µM
[15] = target: Cyclin-dependent kinase 1 (Homo sapiens) (UniProt P06493); conditions: at 1 µM
[16] = target: Cyclin-dependent kinase 2 (Homo sapiens) (UniProt P24941); conditions: at 0.1 µM
[17] = target: Cyclin-dependent kinase 2 (Homo sapiens) (UniProt P24941); conditions: at 1 µM
[18] = target: Cyclin-dependent kinase 2 (Homo sapiens) (UniProt P24941); conditions: at 0.1 µM; remark: listed apart in the source
[19] = target: Cyclin-dependent kinase 2 (Homo sapiens) (UniProt P24941); conditions: at 1 µM; remark: listed apart in the source
[20] = target: CDK3/Cyclin E (Homo sapiens) (UniProt P24864+Q00526); conditions: at 0.1 µM;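 note: reported percentages are mean inhibition values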
Sequence of CDK3/Cyclin E (Homo sapiens) (P24864 whole entry, looked up): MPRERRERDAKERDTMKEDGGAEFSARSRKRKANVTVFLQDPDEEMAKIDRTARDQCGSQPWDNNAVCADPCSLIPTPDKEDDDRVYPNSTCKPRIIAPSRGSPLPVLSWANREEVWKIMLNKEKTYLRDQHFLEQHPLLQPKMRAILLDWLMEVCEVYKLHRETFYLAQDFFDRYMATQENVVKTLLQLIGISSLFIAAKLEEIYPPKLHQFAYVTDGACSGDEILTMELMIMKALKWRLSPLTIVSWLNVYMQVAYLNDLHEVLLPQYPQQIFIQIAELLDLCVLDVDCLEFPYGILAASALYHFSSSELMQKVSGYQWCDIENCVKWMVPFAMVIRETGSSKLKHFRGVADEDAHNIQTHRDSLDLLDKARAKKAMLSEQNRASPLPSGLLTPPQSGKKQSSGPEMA
Sequence of CDK3/Cyclin E (Homo sapiens) (Q00526 whole entry, looked up): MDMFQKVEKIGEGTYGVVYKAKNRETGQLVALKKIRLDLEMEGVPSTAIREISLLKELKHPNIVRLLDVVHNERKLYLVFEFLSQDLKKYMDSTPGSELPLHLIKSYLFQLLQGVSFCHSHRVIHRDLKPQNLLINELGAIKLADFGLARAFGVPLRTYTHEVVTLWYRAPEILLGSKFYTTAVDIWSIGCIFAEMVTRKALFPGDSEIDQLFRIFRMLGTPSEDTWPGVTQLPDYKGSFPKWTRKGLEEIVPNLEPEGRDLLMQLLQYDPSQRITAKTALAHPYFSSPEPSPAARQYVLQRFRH

Sequence of Casein kinase I isoform gamma-3 (Homo sapiens) (Q9Y6M4 whole entry, looked up, canonical isoform): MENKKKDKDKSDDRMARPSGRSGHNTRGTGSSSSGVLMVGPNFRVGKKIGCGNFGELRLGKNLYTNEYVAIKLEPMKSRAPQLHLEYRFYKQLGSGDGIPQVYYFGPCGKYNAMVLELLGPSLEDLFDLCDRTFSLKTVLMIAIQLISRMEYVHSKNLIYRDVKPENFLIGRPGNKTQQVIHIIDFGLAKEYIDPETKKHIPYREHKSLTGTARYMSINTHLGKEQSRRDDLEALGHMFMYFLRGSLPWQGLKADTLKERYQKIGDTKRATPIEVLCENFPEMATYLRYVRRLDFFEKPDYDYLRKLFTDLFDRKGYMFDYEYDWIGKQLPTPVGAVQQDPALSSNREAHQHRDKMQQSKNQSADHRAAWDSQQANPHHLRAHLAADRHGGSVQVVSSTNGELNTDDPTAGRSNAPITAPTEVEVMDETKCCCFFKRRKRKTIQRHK
Sequence of Casein kinase I isoform alpha (Homo sapiens) (P48729 2-337 limits assumed): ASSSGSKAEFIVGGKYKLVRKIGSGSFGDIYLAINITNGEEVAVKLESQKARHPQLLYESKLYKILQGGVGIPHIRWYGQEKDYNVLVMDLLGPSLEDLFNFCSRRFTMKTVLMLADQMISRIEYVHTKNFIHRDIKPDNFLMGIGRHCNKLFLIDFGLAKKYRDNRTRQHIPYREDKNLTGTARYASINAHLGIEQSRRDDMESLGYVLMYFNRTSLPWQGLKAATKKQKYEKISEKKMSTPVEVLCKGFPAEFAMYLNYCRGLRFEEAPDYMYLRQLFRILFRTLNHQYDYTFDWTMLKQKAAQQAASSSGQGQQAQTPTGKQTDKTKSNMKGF
Sequence of Casein kinase I isoform gamma-2 (Homo sapiens) (P78368 whole entry, looked up, canonical isoform): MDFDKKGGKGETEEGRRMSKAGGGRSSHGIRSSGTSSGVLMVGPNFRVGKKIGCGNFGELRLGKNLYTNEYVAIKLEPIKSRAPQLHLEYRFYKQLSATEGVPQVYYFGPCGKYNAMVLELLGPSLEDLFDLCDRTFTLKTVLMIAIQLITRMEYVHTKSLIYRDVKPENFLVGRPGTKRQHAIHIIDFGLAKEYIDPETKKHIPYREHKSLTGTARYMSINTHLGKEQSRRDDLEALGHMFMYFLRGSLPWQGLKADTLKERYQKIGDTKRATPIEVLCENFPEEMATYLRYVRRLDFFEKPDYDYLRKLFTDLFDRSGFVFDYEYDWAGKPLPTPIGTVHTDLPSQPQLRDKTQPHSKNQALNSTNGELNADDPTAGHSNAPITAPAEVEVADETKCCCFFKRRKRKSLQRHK
Sequence of Cyclin-dependent kinase 1 (Homo sapiens) (P06493 whole entry, looked up): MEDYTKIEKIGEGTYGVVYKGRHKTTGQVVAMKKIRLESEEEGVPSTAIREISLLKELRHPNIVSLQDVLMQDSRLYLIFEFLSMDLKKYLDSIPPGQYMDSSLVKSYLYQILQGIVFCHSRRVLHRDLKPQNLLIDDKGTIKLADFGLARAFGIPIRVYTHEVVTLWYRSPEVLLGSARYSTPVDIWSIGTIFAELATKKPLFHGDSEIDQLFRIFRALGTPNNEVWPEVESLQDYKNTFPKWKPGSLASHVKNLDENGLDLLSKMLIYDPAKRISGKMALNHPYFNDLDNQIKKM
Sequence of Casein kinase I isoform gamma-1 (Homo sapiens) (Q9HCP0 whole entry, looked up, canonical isoform): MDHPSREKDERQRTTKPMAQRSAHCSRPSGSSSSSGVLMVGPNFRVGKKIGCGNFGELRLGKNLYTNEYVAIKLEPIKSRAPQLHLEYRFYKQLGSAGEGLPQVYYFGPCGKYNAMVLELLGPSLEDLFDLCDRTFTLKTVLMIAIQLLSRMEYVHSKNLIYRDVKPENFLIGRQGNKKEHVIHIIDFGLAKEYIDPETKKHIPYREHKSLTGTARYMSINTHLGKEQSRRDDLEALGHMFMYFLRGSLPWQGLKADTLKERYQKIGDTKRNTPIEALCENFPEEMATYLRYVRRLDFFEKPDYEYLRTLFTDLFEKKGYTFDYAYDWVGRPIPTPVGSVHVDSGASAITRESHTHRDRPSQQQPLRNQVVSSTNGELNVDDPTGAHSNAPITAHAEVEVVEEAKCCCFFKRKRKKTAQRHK

| SMILES | inhibition [1] [%] | inhibition [2] [%] | inhibition [3] [%] | inhibition [4] [%] | inhibition [5] [%] | inhibition [6] [%] | inhibition [7] [%] | inhibition [8] [%] | inhibition [9] [%] | inhibition [10] [%] | inhibition [11] [%] | inhibition [12] [%] | inhibition [13] [%] | inhibition [14] [%] | inhibition [15] [%] | inhibition [16] [%] | inhibition [17] [%] | inhibition [18] [%] | inhibition [19] [%] | inhibition [20] [%] |
| --- | --- | --- | --- | --- | --- | --- | --- | --- | --- | --- | --- | --- | --- | --- | --- | --- | --- | --- | --- | --- |
| NS(=O)(=O)c1ccc(N/C=C2\C(=O)Nc3ccc4ncsc4c32)cc1 | 46.7 | 5.24 | 19.4 | 1.13 | 2.94 | 3.99 | 14.7 | 4.38 | 9.59 | 2.65 | 11.1 | 5.65 | 14.4 | 25 | 62.4 | 82.7 | 94.4 | 70.8 | 75 | 75.5 |
| COc1cc2c(cc1Nc1nc(Nc3ccsc3C(N)=O)c3cc[nH]c3n1)N(C(=O)CN(C)C)CCC2 | 25 | 92.3 | 95.5 | 59.4 | 91.2 | -0.45 | 4.2 | -0.49 | 5.86 | – | -7.97 | 1.11 | 10.3 | 5.37 | 6.76 | 4.39 | 6.12 | 0.86 | -1.41 | 0.3 |
| NS(=O)(=O)c1ccc(-c2ccc3c(NC(=O)C4CC4)n[nH]c3c2)cc1 | 3.1 | 0.11 | -0.04 | 1.09 | -2.52 | 6.65 | 2.79 | 1.56 | 2.58 | 1 | 1.7 | 0.52 | -0.19 | 0.48 | 5.13 | 2.91 | 13.4 | 2.18 | 5.85 | 2.19 |
| COc1cccc(COc2cc(-n3cnc4ccccc43)sc2C(N)=O)c1 | 1.53 | -0.31 | -0.86 | 0.72 | -0.49 | -2.17 | -2.7 | 1.18 | 2.68 | 2.02 | 1.17 | 0.42 | 1.21 | 0.45 | -0.26 | 0.15 | -0.04 | -0.91 | -0.85 | -1.38 |
| CCn1c(-c2nonc2N)nc2c(C#CC(C)(C)O)ncc(OCC3CCNCC3)c21 | 44.7 | 24.4 | 73 | 2.77 | 5.17 | 4.15 | 4.34 | -0.98 | 0.65 | -1.19 | 0.7 | -1.65 | -0.62 | -0.87 | 4.13 | -0.3 | 4.17 | 6.49 | 9.55 | 7.2 |
| COc1cc(C=NNc2ncnc3c2cnn3Cc2ccccc2)ccc1O | 3.75 | -3.19 | -2.62 | -2.34 | -2.56 | -0.09 | -4.3 | -3.34 | -3.33 | -2.95 | -3.09 | 0.15 | -1.86 | 3.83 | 14.8 | 0.83 | 0.3 | -0.38 | 6.08 | 0.9 |
| CCn1c(-c2nonc2N)nc2c(C#CCN)ncc(OCCCN)c21 | 4.32 | -0.75 | 11.3 | -0.97 | 4.75 | 1.05 | -3.92 | -2.42 | -2.61 | -0.29 | -2.49 | -1.84 | -2.94 | 3.69 | 2.18 | 0.26 | 0.59 | 2.03 | 2.69 | 2.51 |
| Nc1nonc1-c1nc2cnccc2n1C1CCCCC1 | 24.8 | 0.17 | 6.12 | -1.12 | -2.07 | -1.01 | -0.02 | -2.65 | -0.45 | -2.61 | 0.45 | -1.94 | 1.85 | 5.2 | 24.5 | 7.81 | 44.6 | 8.62 | 41.5 | 4.5 |
| CCn1c(-c2nonc2N)nc2c(C#CC(C)(C)O)nc(O[C@@H](CN)c3ccccc3)cc21 | 68 | 85.5 | 95.6 | 1.41 | 14.8 | 1.59 | 4.15 | -0.58 | 7.01 | -0.78 | 4.43 | -0.48 | 9.88 | 4.13 | 4.92 | 2.07 | 4.12 | 2.92 | 4.27 | 3.62 |
| Cc1cc(-c2ccco2)cc(C)c1/C=C/c1cncc(-c2nn[nH]n2)c1 | 2.37 | 1.7 | 2.37 | 1.46 | 0.42 | 1.02 | -0.59 | 1.01 | 1.56 | 0.62 | 1.08 | 0.9 | 2.3 | 0.87 | 2.16 | 0.49 | 1.75 | 0.38 | 2.54 | -0.91 |
| Fc1ccc(-c2ncn(C3CCNCC3)c2-c2ccnc(Oc3ccccc3)n2)cc1 | 2.78 | 2.36 | 1.65 | 0.82 | 0.7 | 4.72 | 30.9 | -1.52 | 4.5 | -1.96 | 2.3 | -1.46 | 10 | -3.4 | -1.98 | -3.24 | -1.87 | -2.35 | -0.94 | -3.17 |
| CCn1c(-c2nonc2N)nc2c(C#CC(C)(C)O)ncc(OC[C@@H]3CCCN3)c21 | 41.2 | 20.6 | 70.4 | 4.9 | 2.67 | -1.71 | -2.58 | 1.04 | 2.69 | 1.05 | 2.18 | 0.87 | 3.35 | -0.63 | 0.58 | -1.52 | -0.07 | -0.64 | -0.07 | -0.42 |
| COc1cccc(-n2ncc3c(N/N=C/c4ccncc4)ncnc32)c1 | 13.1 | 4.13 | 5.05 | 1.6 | 2.48 | 6.11 | 11.2 | 3.65 | 7.48 | 3.26 | 9.79 | 5.28 | 6.59 | 45 | 81.8 | 47 | 76.8 | 24.6 | 65.2 | 12.2 |
| NC(=O)c1sc(-n2cnc3cc(C(F)(F)F)ccc32)cc1OCc1ccccc1Br | 1.3 | 2.93 | 3.05 | 2.48 | 1.1 | 1.1 | -0.24 | 1.09 | -0.28 | 0.61 | 0.89 | 1.52 | 1.06 | 0.9 | 4.47 | 0.47 | 2.92 | 0.99 | 3.19 | -1.34 |
